Source: PubChem BioAssay AID504850 (National Center for Advancing Translational Sciences (NCATS), 2011)
The whole screen tested about 2,300 compounds, of which about 1,200 (52%) were called active. Not shown: some 34% with an inconclusive outcome. The call rests on the fitted dose curve; in most records, active means well fitted inhibition curve with a large enough effect; inconclusive means small, poorly fitted or top-dose-only effect, or effect the other way; inactive means no such curve, though single readings can be large or run the other way. The set was probably picked from earlier hits. The list shows a part of the results.

Experiment: Confirmation screen for delayed death inhibitors of the malarial parasite plastid, 48 hour incubation; further: nearly all actives have a fitted effect of over 65% in size
Settings: P. falciparum-infected erythrocytes, luciferase growth; series mostly up to 28.7 µM; activity change, negative = inhibition: at the top concentration
Procedure, shortened: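 Erythrocytes infected with luciferase-expressing P. falciparum (2% hematocrit, 0.1% parasitemia) incubated with compounds 48 hours at 37 C, 5% CO2, in RPMI/Albumax. Growth inhibition scored as reduced luminescence after detection reagent.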
On the % scale 0 is the no-effect control and ±100 the full control effect; potency means the concentration at half of the fitted maximal effect.

Compound	Potency	activity change, negative = inhibition
COc1ccccc1OCC(=O)Nc1cc(Cl)ccc1Oc1ccccc1		-11.9% (inactive)
C=CCNC(=O)c1onc(CSc2cc(C)cc(C)c2)c1C(=O)O		-17.8% (inactive)
COC(=O)c1ccc(COc2ccccc2/C=N/O)o1		-21.8% (inactive)
CCOC(=O)C1CCCN(C(=O)c2cc3cc4ccc(OC)cc4nc3o2)C1 (configuration not stated)	11.2 µM (active)	
COc1cccc(-c2sc3ccc(OC)cc3c2-c2cc(F)cc(OC)c2)c1	11.2 µM (active)	
CN(C)S(=O)(=O)c1ccc(Cl)c(NC(=O)CN2C(=O)NC(C)(C3CC3)C2=O)c1 (configuration not stated)	14.1 µM (active)	
O=C(CCl)c1ccc2c(c1)CCN2C(=O)C1CCCCC1	11.2 µM (active)	
CCn1nc(C)c(NC(=O)CC23CC4CC(CC(C4)C2)C3)c1C		-8.09% (inactive)
COc1ccc(C2c3c(ncn(CCCN4CCOCC4)c3=N)Oc3ccc4ccccc4c32)cc1OC (configuration not stated)	5.01 µM (active)	
CC(Sc1nc2cc(Cl)ccc2s1)C(=O)Nc1cccc(S(=O)(=O)N2CCOCC2)c1 (configuration not stated)	12.6 µM (active)	
Cc1nn(-c2ccccc2)c(N2CCCC2)c1/C=N/NC(=S)Nc1ccccc1F	12.6 µM (active)	
COc1cc(/C=C(/C#N)C(=O)NCc2ccccc2)cc(OC)c1OC	14.1 µM (active)	
CN1c2ccccc2C(C)(C)C12CC(c1ccc(S(=O)(=O)N3CCCCC3)cc1)=NO2 (configuration not stated)	5.62 µM (active)	
CCO[C@H]1OC(C(=O)N2CCN(Cc3ccc4c(c3)OCO4)CC2)=C[C@@H](c2ccc(C(F)(F)F)cc2)[C@@H]1CCCO	3.55 µM (active)	
COc1ccc(-n2nc(C#N)c(Cl)cc2=O)cc1		-9.59% (inactive)
Cc1nn(C(C)C(=O)Nc2ccccc2Cl)c(=O)c2nn(-c3ccccc3)c(C)c12 (configuration not stated)	14.1 µM (active)	
COc1ccc(OC)c(-c2nc(C(=O)NC3CCN(Cc4ccccc4)CC3)cc3c2[nH]c2ccccc23)c1	4.47 µM (active)	
Cc1ccc(S(=O)(=O)Nc2cccc3ncccc23)s1	5.01 µM (active)	
Cc1cc(C)n2nc(SCC(=O)N3CCN(c4ccc(F)cc4)CC3)nc2n1	12.6 µM (active)	
COc1ccc2c(C)c(CCC(=O)NC3CC3)c(=O)oc2c1C	3.98 µM (active)	
Cc1sc(NC(=O)c2c(F)cccc2F)nc1-c1ccccc1		-7.17% (inactive)
CSc1ccccc1OCc1cc(C(=O)N2C[C@H]3CC[C@H]2C3)no1		-29.5% (inactive)
O=C/C=C/c1c(-c2ccccc2)cc2oc3ccccc3cc1-2		-24.6% (inactive)
CC#CC#Cc1cccc(=O)o1	8.91 µM (active)	
Cc1ccc[n+](CC(=O)Nc2ccc(N(C)C)cc2)c1		-11.7% (inactive)
CC(C)Cc1ccc(C(=O)Nc2ccc(Cc3ccncc3)cc2)o1	12.6 µM (active)	
Cc1cccc(C(=O)Nc2ccccc2SCC2CSc3nc4ccccc4c(=O)n32)c1 (configuration not stated)	11.2 µM (active)	
